Assay outcomes from PubChem BioAssay.
ELG1 repair inh: blocks ELG1-dependent DNA repair in HEK293T cells. HEK293T ELG1-luciferase reporter, luminescence, 16 h; DNA damage induced by 5-fluorouridine. AID 504467. Potency, µM (titrated, usually from 46.1 µM), inactives show at the top dose activity change, negative = inhibition, hits mostly inhibitors. 2.3% of 330,000 active; note: potency is the fitted concentration of half-maximal effect; nearly all actives have a fitted effect of over 55% in size
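Cells (2,000 per well) received 5-fluorouridine plus test compound or DMSO and were incubated 16 hr at 37 °C, 5% CO2. Luciferase activity was read by luminescence 30 min after ONE-Glo addition; signal suppression marked inhibition of damage-induced ELG1 function.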
Giardia killer: Giardia lamblia killing; Giardia lamblia trophozoite viability; activity change, % at 7.66 µM, hits read low; 0.15% of 340,000 active; AID 540267; in the data active = activity change below about -80%; inconclusive = between about -30% and that limit;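 note: parasites exposed to compound for two days anaerobically before the ATP read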
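Trophozoite viability was measured as ATP-dependent luminescence, read 15-30 min after reagent addition. Before that, parasites at 100 cells/well were exposed to compounds for 48 h, anaerobically, at 37 deg C.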
Coupling enz: coupling enzyme interference in Giardia aldolase counter-screen; activity change, negative = inhibition, % at 58.2 µM, hits read low; 0.67% of 290,000 active; AID 2472; coupling enzyme system counterscreen, AmpLite Red fluorescence; in the data active = activity change below about -30%
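Final compound at 57.5 uM, incubated 10 min at RT with coupling enzyme reagent (glyceraldehyde-3-phosphate), then 20 min with substrate and AmpLite Red detection. Fluorescence read at 525/598 nm; tests interference with the coupling assay, not aldolase inhibition.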
Sfp inh: Sfp phosphopantetheinyl transferase inhibition. Q9F4F7. Biochemical Sfp PPTase activity, qHTS. Potency, µM, without a hit: largest response in the series, negative = inhibition, actives largely listed as inhibitors. 3.5% of 310,000 active. AID 1490;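 note: the enzyme is Sfp with the accession as filed and its product quenches rhodamine fluorescence; potency is the fitted concentration of half-maximal effect; 0% = enzyme reaction without inhibitor and -100% = no enzyme wells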
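Fluorescence-quenching assay: 15 nM Sfp-PPTase preincubated 15 min at room temperature with compound, then 5 uM rhodamine-CoA and 12.5 uM BHQ-2-labelled YbbR peptide added. Fluorescence (ex 525/em 598 nm) read at start and after 30 min; difference gives rate.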
Starred values were filed as active, the others as inactive; ! = a repeat was not active. A selection: hits, their analogues and other compounds. The true share with any hit is near 5.5%. Unless noted, calls come from the whole dose curve; as a rule, active = well fitted curve in the direction sought with a large enough effect; inconclusive = small, poorly fitted or top-dose-only effect, or another doubt; inactive = no such curve, though single readings can be large; an effect the other way counts as inactive or inconclusive. Unless noted, % is set by controls: 0 for no effect and ±100 for the full control effect.

Results for COc1cc(-c2noc(-c3ccccc3C(=O)NCc3ccco3)n2)cc(OC)c1OC ?
ELG1 repair inh: 4.61µM*; Giardia killer: 5.2; Coupling enz: 3.7; Sfp inh: 19.5%

Results for CCc1noc(C)c1C(=O)NNC(=O)COc1ccc(C)cc1 ?
ELG1 repair inh: -2.5%; Giardia killer: 9.4

Results for Cc1ccc(CNC(=O)CCC2CCCN(C(=O)c3ccc4c(c3)OCO4)C2)o1 (stereo not given) ?
ELG1 repair inh: -11.1%; Giardia killer: 3.6; Coupling enz: -0.1; Sfp inh: 28.2µM*

What do the screens show for `O=C(Cn1ccc2cc(S(=O)(=O)N3CCCCC3)ccc21)NCc1ccccc1F`?
ELG1 repair inh: 2.6%; Giardia killer: -19.4; Sfp inh: 13.7%

How did COc1ccccc1CC(=O)Nc1cccc(C(=O)Nc2nccs2)c1 do in these assays?
ELG1 repair inh: 16.4µM*; Giardia killer: 1.0; Coupling enz: 1.6; Sfp inh: 0.4%

What do the screens show for `CC(=O)Nc1ccc(S(=O)(=O)NCCSCc2ccco2)cc1`?
ELG1 repair inh: -27.8%; Giardia killer: 11.5; Coupling enz: 7.9; Sfp inh: 31.6µM*

What do the screens show for `CCN1C(=NCC(C)C)N[C@@H](c2cccc(F)c2)C(C(=O)OC)=C1C`?
ELG1 repair inh: -12.0%; Giardia killer: -22.4; Coupling enz: -0.7; Sfp inh: 0.7%

Results for CC1CC(=O)C2=C(C1)Nc1ccccc1N=C2 (stereo not given) ?
ELG1 repair inh: -18.2%; Giardia killer: -11.4; Coupling enz: 1.0; Sfp inh: 18.6%

How did Cc1ccc2nc(CSc3nc(C)ccc3C#N)[nH]c2c1 do in these assays?
ELG1 repair inh: inconclusive; Giardia killer: -88.3*; Coupling enz: -9.2; Sfp inh: -14.7%

What do the screens show for `COc1ccc(N(C)S(=O)(=O)c2cccc(C(=O)Nc3ccc(OC)nc3)c2)cc1`?
ELG1 repair inh: 18.4µM*; Coupling enz: 0.9; Sfp inh: 15.6%

How did CCCCC1=CC2=CC(=O)C(C)(OC(=O)CC)C(=O)C2=CN1CC(C)C (stereo not given) do in these assays?
ELG1 repair inh: 4.0%; Giardia killer: 15.7; Coupling enz: -13.0; Sfp inh: 2.4%

What do the screens show for `COc1cccc(C(=O)NNC(=O)c2ccc3ccccc3c2O)c1`?
Giardia killer: -11.2

How did COCc1cc(C)nc(Sc2nc3c(c(=O)n(C)c(=O)n3C)n2C)c1C#N do in these assays?
ELG1 repair inh: 0.0%; Giardia killer: 8.1; Coupling enz: 1.3; Sfp inh: -12.9%

What do the screens show for `Nc1cc(=O)[nH]c(=S)n1-c1ccccc1`?
ELG1 repair inh: 2.7%; Giardia killer: 31.2; Coupling enz: 1.4; Sfp inh: inconclusive

How did CCn1c(SCC(=O)Nc2ccc(C(C)=O)cc2)nc2nc3c(cc2c1=O)COC(C)(C)C3 do in these assays?
ELG1 repair inh: inconclusive; Giardia killer: -20.5; Coupling enz: 0.3; Sfp inh: 16.1%

How did Cc1[nH]c(-c2ccccn2)nc(=S)c1Cl do in these assays?
ELG1 repair inh: inconclusive; Giardia killer: 33.4; Coupling enz: -9.3; Sfp inh: 39.8µM*

How did Cc1nc(/N=C\c2ccc(N(C)C)cc2)sc1C do in these assays?
ELG1 repair inh: 7.2%; Giardia killer: 13.3

Results for COc1cccc(CNC(=O)N2CCN(S(=O)(=O)c3ccc(C)cc3)CC2)c1 ?
ELG1 repair inh: 4.6%; Giardia killer: 1.1; Coupling enz: -0.9; Sfp inh: -1.5%

What do the screens show for `Cc1cc(N)c2ccccc2[n+]1CCCCCCCCCC[n+]1c(C)cc(N)c2ccccc21`?
Coupling enz: 4.7; Sfp inh: 4.47µM*!

How did COc1ccc(C(=S)N(C)C)cc1OC do in these assays?
ELG1 repair inh: 3.3%; Giardia killer: -14.7; Coupling enz: 3.4; Sfp inh: 44.7µM*

What do the screens show for `COc1ccc(-n2nc(C(=O)NCC(=O)NCC3COc4ccccc4O3)c3ccccc3c2=O)c(OC)c1` (stereo not given)?
ELG1 repair inh: -16.0%; Giardia killer: 2.8; Coupling enz: -0.8; Sfp inh: -19.4%

How did CC(C)(C)OC(=O)NCc1ccc(CNC(=O)c2nc[nH]c2C(=O)N2CCc3ccccc3C2)cc1 do in these assays?
ELG1 repair inh: inconclusive; Giardia killer: -11.2

What do the screens show for `Nc1c(S(=O)(=O)c2ccccc2)c2nc3ccccc3nc2n1CCN1CCOCC1`?
ELG1 repair inh: -1.4%; Giardia killer: 4.7; Coupling enz: 3.4; Sfp inh: 4.5%
